# Records with an inconclusive call do not appear. The source made the active and inactive calls. How the source made its calls: active means hit-call score of the fitted dose curve at least 0.9, where 1 is the maximum; inconclusive means response in the unintended direction; inactive means score below 0.9.
# Assay: ACEA_ER_80hr: ACEA Biosciences xCELLigence Real-Time Cell Analysis on Estrogen Receptor Agonism for Proliferation (AID 2282667)
# Details: T47D proliferation, impedance (xCELLigence), 80 h
# Procedure, shortened: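 Estrogen-driven proliferation is captured as electrode impedance in T47D cells 80 h after compound addition. Test articles ran at 8 concentrations, 1:4 dilutions from 100 uM final, in two replicate plates.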
SMILES,outcome,AC50
CCC(C)COC(=O)CC(C)C (configuration not stated),inactive,–
CCCCCCCCOC(C)=O,inactive,–
CC(O)CNCC(C)O (configuration not stated),–,13.1 µM (active)
OCCCO,inactive,–
CCCc1ccc(O)cc1,–,50 µM (active)
CCC(CC)CO,inactive,–
CC(=O)C1=C(C)[C@@H]2C[C@@]3(C1)[C@H](C)CC[C@H]3C2(C)C,inactive,–
CCCCCCCCCCCCN1CCOCC1,inactive,–
N#CCCCC(C#N)CCC#N (configuration not stated),inactive,–
CCCO[Si](OCCC)(OCCC)OCCC,inactive,–
CCc1cccc(O)c1,inactive,–
CC(=O)CCc1ccc(O)cc1,inactive,–
c1coc(CNc2ncnc3nc[nH]c23)c1,inactive,–
CCCCCCCCCO,inactive,–
CC/C=C\CCCCO,inactive,–
CC(C)(C)C1CCC(O)CC1 (configuration not stated),inactive,–
O=C(O)c1cccc(Cl)n1,inactive,–
O=C(O)C1=NN(c2ccc(S(=O)(=O)O)cc2)C(=O)C1,inactive,–
CC1=C(C=O)C(C)(C)CCC1,–,3.65 µM (active)

SMILES,outcome,AC50
CC1=CCC(C(C)C)=CC1,inactive,–
CCC(C)C1CCCCC1=O (configuration not stated),inactive,–
CC(C)COC(=O)c1ccccc1O,inactive,–
CN(C)CCC=C1c2ccccc2CCc2ccccc21,–,0.124 µM (active)
O=C(O)C(F)(F)OC(F)(F)C(F)(F)OC(F)(F)C(F)(F)C(F)(F)C(F)(F)F,inactive,–
CC1=CC[C@@H]2C[C@H]1C2(C)C,inactive,–
CC(C)(C)c1ccc(S)cc1,inactive,–
Cc1cc(O)c2c(c1)C(=O)c1cc(O)cc(O)c1C2=O,–,0.493 µM (active)
COc1ccc2[nH]cc(CCNC(C)=O)c2c1,inactive,–
COc1ccc(C(C)=O)cc1,–,0.0267 µM (active)
C=CCS(=O)(=O)O,inactive,–
NNC(=O)OCc1ccccc1,inactive,–
CCCCCCCCCCCCOCCOS(=O)(=O)O,–,1.98 µM (active)
NCCCOCCOCCOCCCN,–,10.2 µM (active)
COc1ccc(OC)cc1,inactive,–
Cc1cccc(O)c1,inactive,–
CC(C)C(=O)c1ccccc1,inactive,–
CC(C)OB(OC(C)C)OC(C)C,inactive,–
